Out of some 310,000 compounds screened, about 14,000 (4.5%) showed an effect of 50% or more. Effects have a minus sign here. The list comes from a sample in which strong results are over-represented; it also holds similar structures and randomly drawn compounds.
Molecular target: human ether-à-go-go-related gene (hERG) potassium channel (human, UniProt Q12809)
Test: primary screen, population patch clamp on CHO cells stably expressing hERG; higher = less effect of the substance
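Note: peak tail current of the secondary pulse compared with the same well before compound.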

Sequence of human ether-à-go-go-related gene (hERG) potassium channel (Q12809 whole entry, looked up): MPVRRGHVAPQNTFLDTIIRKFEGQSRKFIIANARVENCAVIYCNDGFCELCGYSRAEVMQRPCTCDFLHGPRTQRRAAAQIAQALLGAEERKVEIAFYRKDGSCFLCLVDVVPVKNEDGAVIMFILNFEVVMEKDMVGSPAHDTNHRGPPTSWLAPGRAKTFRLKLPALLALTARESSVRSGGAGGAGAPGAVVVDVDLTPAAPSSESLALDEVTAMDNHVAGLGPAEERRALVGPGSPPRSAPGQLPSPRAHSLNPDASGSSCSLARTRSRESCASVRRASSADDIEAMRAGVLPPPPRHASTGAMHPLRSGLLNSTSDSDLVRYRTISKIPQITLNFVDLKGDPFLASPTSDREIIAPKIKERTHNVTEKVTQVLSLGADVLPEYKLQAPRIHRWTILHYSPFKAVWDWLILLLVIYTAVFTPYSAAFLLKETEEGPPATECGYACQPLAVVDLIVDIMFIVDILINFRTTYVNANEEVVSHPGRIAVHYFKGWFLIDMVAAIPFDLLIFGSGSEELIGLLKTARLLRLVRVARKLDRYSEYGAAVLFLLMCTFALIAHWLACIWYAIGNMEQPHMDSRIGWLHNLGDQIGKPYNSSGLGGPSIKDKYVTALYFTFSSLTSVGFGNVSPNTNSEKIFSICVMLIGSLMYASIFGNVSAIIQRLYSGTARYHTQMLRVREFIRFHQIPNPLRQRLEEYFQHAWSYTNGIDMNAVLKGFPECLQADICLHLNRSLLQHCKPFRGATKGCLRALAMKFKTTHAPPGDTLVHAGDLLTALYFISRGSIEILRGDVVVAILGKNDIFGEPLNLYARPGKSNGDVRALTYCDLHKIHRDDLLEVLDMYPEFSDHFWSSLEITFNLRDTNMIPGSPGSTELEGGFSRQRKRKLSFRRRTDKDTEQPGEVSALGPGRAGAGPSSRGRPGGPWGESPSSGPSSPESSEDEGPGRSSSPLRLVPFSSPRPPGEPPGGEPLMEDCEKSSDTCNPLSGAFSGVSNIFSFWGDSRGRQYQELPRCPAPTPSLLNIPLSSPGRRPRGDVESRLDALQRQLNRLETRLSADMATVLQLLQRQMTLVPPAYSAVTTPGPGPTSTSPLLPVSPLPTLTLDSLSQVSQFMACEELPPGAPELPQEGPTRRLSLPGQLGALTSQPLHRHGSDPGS

| Structure (SMILES) | hERG current change (%, negative = inhibition) at 10uM |
| --- | --- |
| CCOC(=O)CNC(=O)c1nn(-c2cccc(OC)c2)c(=O)c2ccccc12 | -22.9% |
| CC1CCCN(CC(O)COc2ccc(Cl)cc2)C1.Cl (stereo not drawn) | -69.2% |
| Cc1ccc[n+](Cc2ccc([N+](=O)[O-])cc2)c1.[Br-] | 27.1% |
| CCc1ccccc1N(CC(=O)NCc1ccco1)C(=O)CCC(=O)Nc1nccs1 | 0.493% |
| CN(C)CCN(C(=O)c1cccc2ccccc12)c1nc2cc3c(cc2s1)OCO3.Cl | -22.3% |
| CN(CC(=O)Nc1cccc(F)c1)CC(=O)N(C)CC(=O)Nc1ccccc1Br | -13.7% |
| CN1CCN(C(=O)c2cc3cc(Cl)ccc3[nH]2)CC1.Cl | -35.7% |
| CCC(C)(C)c1ccc(Oc2cccc(C(=O)O)c2)cc1 | 11.5% |
| COc1cc2c(c3oc(=O)cc(CC(=O)O)c13)CCC(C)(C)O2 | -5.45% |
| O=C(CN1CCN(S(=O)(=O)c2ccccc2[N+](=O)[O-])CC1)Nc1ccc(N2CCOCC2)cc1 | -12.9% |
| Cc1ccc2[nH]c(SCC(=O)N3CCOCC3)nc2c1C | 8.6% |
| CCOc1ccc(-c2nc(CN3CCCC(C(=O)N4CCOCC4)C3)c(C)o2)cc1 (stereo not drawn) | -26.5% |
| COc1ccc(N2CC(C(=O)OCC(=O)c3ccc(C)cc3)CC2=O)cc1 (stereo not drawn) | 13.9% |
| O=C1c2ccccc2S(=O)(=O)c2cc(C(=O)N3CCC(O)CC3)ccc21 | 6.7% |
| Cc1ccc(NC(=O)CSc2ccc3nnc(-c4ccccn4)n3n2)cc1 | -44.2% |
| CCCn1c(SCC(=O)Nc2ccccc2OC)nnc1-c1ccco1 | -68.5% |
| Cn1c(N)c(C(=O)COC(=O)CCCOc2ccc(Cl)cc2Cl)c(=O)n(C)c1=O | -12.2% |
| COc1cccc(/C(C)=N/Nc2ncc(Cl)cc2Cl)c1 | -10.3% |
| CC(=O)NC(Cc1cccc(F)c1)C(=O)NC1CCN(C(=O)c2ccc(C)cc2)CC1 (stereo not drawn) | 33% |
| CCn1ccnc1CN1CCC(n2nccc2NC(=O)CCc2ccccc2)CC1 | -3.91% |
| CC1CCCCC1NC(=O)c1ccc2c(c1)OCCO2 (stereo not drawn) | 3.51% |
| CCn1c(NCc2ccc(OC)cc2)nc2ccccc21 | -21.7% |
| Cc1cccc(C(=O)N2CCCC(c3nc(-c4ccc(C)o4)no3)C2)c1 (stereo not drawn) | -27.7% |
| CCN(CC)C(=O)NC1CC2CCCC(C1)N2Cc1ccccc1 (stereo not drawn) | -6.25% |

| Structure (SMILES) | hERG current change (%, negative = inhibition) at 10uM |
| --- | --- |
| Nn1c(SCC(=O)NCC2CCCO2)nnc1-c1ccc(OC(F)F)cc1 (stereo not drawn) | -68.5% |
| CCOC(=O)c1cc(-c2ccccc2)nn1CC1CC(c2ccc(Cl)cc2)=NO1 (stereo not drawn) | -16.2% |
| Clc1ncc(CSc2ccccc2)s1 | 3.25% |
| CCOC(=O)C1=C(C)N(CCO)C(=O)NC1c1cccc(O)c1 (stereo not drawn) | 18.8% |
| CCOc1cc(CN2CCN(c3cccc(C(F)(F)F)c3)CC2)ccc1OC | -16.6% |
| CCCC(OC(=O)CC1Sc2ccccc2NC1=O)C(=O)NCc1ccco1 (stereo not drawn) | -13.8% |
| CC(C)C(=O)Nc1c2c(nc3c1CCC3)CCCC2 | 5.23% |
| COc1ccc(C(=O)N(C)C2CCCN(Cc3ccccc3F)C2)cc1OC (stereo not drawn) | 11.1% |
| O=C(COc1ccccc1Br)NCCc1nc2ccccc2[nH]1 | -65.3% |
| COc1ccc(-c2nnc(SCC(=O)N(C)C3CCS(=O)(=O)C3)n2N)cc1OC (stereo not drawn) | 19.8% |
| Cc1ccc(S(=O)(=O)N2CCC(C(=O)OCC(=O)NCCc3ccccc3)CC2)cc1C | -8.07% |
| CCCCCn1c(N2CCCC2)nc2c1c(=O)n(C)c(=O)n2C | -9.54% |
| O=C1CN(c2nc(-c3ccccc3)c3cc(Cl)ccc3n2)c2ccccc2N1 | 13.1% |
| CCOC(=O)c1csc(NC(=O)c2ccc(OCC)cc2)n1 | -14.9% |
| Cn1c(C(=O)N2CCCC(C(=O)c3ccc(C(F)(F)F)cc3)C2)cc(=O)n(C)c1=O (stereo not drawn) | -71.7% |
| CCN(CC)S(=O)(=O)c1ccc2c(c1)nc(SCC(=O)NCC1CCCO1)n2CC (stereo not drawn) | 3.12% |
| O=C(O)c1cccc(NC(=O)c2cn(-c3ccccc3)nc2-c2ccc([N+](=O)[O-])cc2)c1 | 19.5% |
| Cc1ccc(OCc2nc(-c3ccccn3)n[nH]2)cc1 | -15.7% |
| COc1ccc(OCc2cc(C(=O)N3CCN(CC(=O)N(C)C)CC3)no2)c(Cl)c1 | -13.4% |
| N#Cc1c(-c2ccccc2)cc(-c2ccccc2)nc1SCCC(=O)O | 18.4% |
| CCN(CCCNC(=O)Cn1ncc2c([nH]c3ccc(C)cc32)c1=O)Cc1ccccc1 | -58.5% |
| Cc1c(Br)c([N+](=O)[O-])nn1CC(=O)N1CCCc2ccccc21 | 2.48% |
| Cc1ccc(S(=O)(=O)CCC(=O)N2CCN(c3ccc(Cl)cc3)CC2)cc1 | -23.8% |
| Cc1ccc(NC(=S)N2CCC(NC(=O)c3cccc(F)c3)CC2)cc1 | -24.9% |

| Structure (SMILES) | hERG current change (%, negative = inhibition) at 10uM |
| --- | --- |
| CC(C)Oc1c(Cl)cc(CNC(C)(C)CO)cc1Cl | 0.775% |
| CCn1ccnc1CN1CCc2c([nH]c3ccccc23)C1CC(C)C (stereo not drawn) | -67.9% |
| CCOc1ccccc1NC(=S)NCCc1ccccc1 | 4.14% |
| COc1cc(C)c(Br)cc1S(=O)(=O)NCCN1CCOCC1 | 12.5% |
| Cc1ccc(-n2nnc3ccccc3c2=O)cc1C | -2.63% |
| CC(C)Oc1ccccc1C1Nc2ccccc2C(=O)N1c1ccc2c(c1)OCCO2 (stereo not drawn) | 3.43% |
| CCOC(=O)c1sc(NC(=O)CCN2CCCCCC2)c(C(=O)OCC)c1C | -24.7% |
| COc1ccc(C(=O)NC(=S)NCc2cccnc2)cc1OC | -57.3% |
| COc1ccccc1C(=O)NCC(c1cccs1)N1CCc2ccccc21 (stereo not drawn) | 1.26% |
| Cc1ccc(C(=O)N/C(=C/C=C\c2ccccc2)C(=O)NCc2ccco2)cc1 | -27.7% |
| CCCN=C1CC(C)(C)CC(=O)/C1=C(/O)CCCN1C(=O)c2ccccc2C1=O | -11.4% |
| Nn1cnnc1SCC(=O)N1CCc2ccccc2C1 | -12.8% |
| Fc1ccc(Cn2nnnc2C(c2cccs2)N2CCN(C3CCCCC3)CC2)cc1 (stereo not drawn) | -66.4% |
| CCN(CC)CCOC(=O)c1ccc2c(c1)OCCO2.Cl | -11.4% |
| Cc1c(CCN)ccc2c1[nH]c1ccccc12 | 0.0766% |
| COC(=O)c1c(NC(=O)c2nc3nc(C)cc(C(F)F)n3n2)sc2c1CCC2 | 5.97% |
| Nc1cccc(C(=O)Nc2ccco2)c1 | -2.33% |
| COc1ccc(Cn2c(N)c(C#N)c3nc4ccccc4nc32)cc1 | 11.2% |
| COc1cccc(N(CC(=O)NC2CCCCC2)C(=O)CCCC(=O)Nc2ccccn2)c1 | 13.2% |
| CCOC(=O)C1CCCN(C(=O)c2cc(Nc3ccc(OC)cc3)nc3ccccc23)C1 (stereo not drawn) | -15% |
| Cc1ccc(NC(=O)c2ccc(NCCN)c([N+](=O)[O-])c2)cc1Cl | -14.3% |
| CC(=O)c1ccc(NC(=O)CSc2nnc(-c3ccoc3C)n2Cc2ccccc2)cc1 | -30.8% |
| Cc1ccc(-c2nn3c(C)nnc3s2)cc1NC(=O)c1ccco1 | -11.7% |
| O=C(COC(=O)c1ccccc1NCCO)Nc1cc(C(F)(F)F)ccc1N1CCOCC1 | -60.2% |

| Structure (SMILES) | hERG current change (%, negative = inhibition) at 10uM |
| --- | --- |
| COc1ccc(CN2CCN(Cc3c[nH]c4ccccc34)CC2CCO)c(F)c1 (stereo not drawn) | -41.4% |
| CN(CCC(=O)Nc1ccc(Cl)cc1)Cc1ccccc1.Cl | -39.9% |
| CCOC(=O)N1CCC(NC(=O)c2cc(-c3ccc(F)cc3)[nH]c2C)CC1 | -0.721% |
| S=C1NCCNC(=S)NCCOCCOCCOCCN1 | 15.2% |
| NC(=O)C[n+]1cccc2ccccc21.[I-] | 9.16% |
| CCCCNC(=O)c1cccc(S(=O)(=O)N2CC3(C)CC2CC(C)(C)C3)c1 (stereo not drawn) | -26.7% |
| Cn1c(SCC(N)=O)nnc1-c1ccc(S(=O)(=O)N2CCCC2)cc1 | 4.87% |
| COc1ccc(-c2[nH]ncc2CN2CCCC(C(=O)c3ccc(OC)cc3OC)C2)cc1 (stereo not drawn) | -65% |
| Cc1ccc(S(=O)(=O)N(C)C)cc1NC(=O)COC(=O)c1ccc2c(c1)NC(=O)CS2 | -32.5% |
| CC1CCN(CCCNC(=O)c2ccc(CSCc3cccc(Cl)c3)o2)CC1 | -74.8% |
| COc1ccc(F)c(-c2nc(CN3CCN(C(=O)c4ccco4)CC3)c(C)o2)c1 | -35.9% |
| O=C(CN1C(=O)c2ccc([N+](=O)[O-])cc2C1=O)Nc1cc(S(=O)(=O)N2CCOCC2)ccc1Cl | -60.8% |
| CCOC(=O)c1oc2ccc(Br)cc2c1NC(=O)CN1CCN(C)CC1 | -65.8% |
| O=C1COc2ccc(NC(=O)c3ccccc3C(=O)O)cc2N1 | 21.6% |
| COC(=O)c1ccc(COC(=O)Cc2n[nH]c(=O)c3ccccc23)cc1 | -1.24% |
| Cc1c(C)c2ccc(OCC(=O)Nc3cccnc3)c(C)c2oc1=O | 3.99% |
| CC1CC(C)CN(Cc2nc(N)nc(Nc3ccccc3)n2)C1 (stereo not drawn) | -64.8% |
| CCOc1ccccc1CNC(=O)C1CCCN(c2ncnc3c2nc2n3CCCCC2)C1 (stereo not drawn) | -51.6% |
| O=C(CSc1nnc(CN2CCOCC2)n1-c1ccccc1)Nc1ccc(Cl)cc1 | -32.5% |
| CC(C)C[C@H]1CN=C(Nc2ccccc2)N1CCC1CCCC1 | -51.5% |
| Cc1ccc(OCCCCn2ccnc2)c([N+](=O)[O-])c1 | -51.5% |

Source: paper PMC4336329 (PLoS ONE, 2015)
